Assay results: the supplement of paper PMC8728848
Shown is part of a subset that was picked to be rich in the strongest signals.

What was measured:
Experiment in all cases: glycan array binding signal (z-score within array); higher = stronger binding
Details in all cases: glycan notation: IUPAC condensed, linker removed
[1] = target: Fuc(a1-2)Gal(b1-3)[Fuc(a1-4)]GlcNAc(b1-2)Man(a1-3)[Fuc(a1-2)Gal(b1-3)[Fuc(a1-4)]GlcNAc(b1-2)Man(a1-6)]Man(b1-4)GlcNAc(b1-4)GlcNAc
Outline: (§1)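 Glycan array binding is given as a within-array Z-score, which can be read as non-binding when negative. The arrays, 3228 of them, came from the Consortium for Functional Glycomics database and were retained only where the protein sequence was available. Z-scores were averaged across arrays of the same protein sequence at different concentrations or buffers and across linkers.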

[2] = target: Fuc(a1-2)[Gal(a1-3)]Gal(b1-4)GlcNAc
Outline: as §1

[3] = target: Fuc(a1-2)[GalNAc(a1-3)]Gal(b1-3)GalNAc(a1-3)[Fuc(a1-2)]Gal(b1-4)GlcNAc
Outline: as §1

[4] = target: Fuc(a1-3)[Gal(b1-4)]GlcNAc(b1-6)[Gal(b1-3)GlcNAc(b1-3)]Gal(b1-4)Glc
Outline: as §1

[5] = target: Fuc(a1-3)[Gal(b1-4)]GlcNAc6S
Outline: as §1

[6] = target: Fuc(a1-3)[Gal3S(b1-4)]GlcNAc
Outline: as §1

[7] = target: Gal(a1-3)Gal(b1-4)[Fuc(a1-3)]GlcNAc(b1-2)Man(a1-3)[Gal(a1-3)Gal(b1-4)[Fuc(a1-3)]GlcNAc(b1-2)Man(a1-6)]Man(b1-4)GlcNAc(b1-4)GlcNAc
Outline: as §1

[8] = target: Gal(b1-3)GalNAc(b1-4)Gal(b1-4)Glc
Outline: as §1

[9] = target: Gal(b1-4)GlcNAc(b1-3)Gal(b1-4)Glc
Outline: as §1

[10] = target: Gal3S(b1-4)[Fuc(a1-3)]Glc6S
Outline: as §1

Gal3S4S(b1-4)GlcNAc = target: Gal3S4S(b1-4)GlcNAc
Outline: as §1

Gal3S6S(b1-4)GlcNAc6S = target: Gal3S6S(b1-4)GlcNAc6S
Outline: as §1

Gal4S6S(b1-4)GlcNAc = target: Gal4S6S(b1-4)GlcNAc
Outline: as §1

Gal6S(b1-4)Glc6S = target: Gal6S(b1-4)Glc6S
Outline: as §1

Gal6S(b1-4)GlcNAc = target: Gal6S(b1-4)GlcNAc
Outline: as §1

Gal6S(b1-4)GlcNAc6S = target: Gal6S(b1-4)GlcNAc6S
Outline: as §1

GalNAc(b1-3)GalNAc = target: GalNAc(b1-3)GalNAc
Outline: as §1

[11] = target: GlcNAc(a1-4)Gal(b1-4)GlcNAc(b1-3)Gal(b1-4)[Fuc(a1-3)]GlcNAc(b1-3)Gal(b1-4)[Fuc(a1-3)]GlcNAc
Outline: as §1

[12] = target: GlcNAc(a1-6)Gal(b1-4)GlcNAc
Outline: as §1

GlcNAc(b1-3)Gal(b1-4)Glc = target: GlcNAc(b1-3)Gal(b1-4)Glc
Outline: as §1

[13] = target: GlcNAc(b1-4)[GlcNAc(b1-6)]GalNAc
Outline: as §1

[14] = target: Man(a1-3)[Man(a1-6)]Man(a1-6)[Man(a1-3)]Man
Outline: as §1

[15] = target: Neu5Ac(a2-3)Gal(b1-4)[Fuc(a1-3)]GlcNAc(b1-3)GalNAc
Outline: as §1

[16] = target: Neu5Ac(a2-3)[GalNAc(b1-4)]Gal(b1-4)Glc
Outline: as §1

[17] = target: Neu5Ac(a2-6)Gal(b1-4)GlcNAc
Outline: as §1

[18] = target: Neu5Ac(a2-6)Gal(b1-4)GlcNAc(b1-2)Man(a1-6)Man(b1-4)GlcNAc(b1-4)GlcNAc
Outline: as §1

[19] = target: Fuc(a1-2)[GalNAc(a1-3)]Gal(b1-4)GlcNAc
Outline: as §1

Fuc(a1-3)GlcNAc = target: Fuc(a1-3)GlcNAc
Outline: as §1

[20] = target: Fuc(a1-3)[Gal(b1-4)]GlcNAc(b1-2)Man(a1-3)[Fuc(a1-3)[Gal(b1-4)]GlcNAc(b1-2)Man(a1-6)]Man(b1-4)GlcNAc(b1-4)GlcNAc
Outline: as §1

[21] = target: Fuc(a1-3)[Gal(b1-4)]GlcNAc(b1-4)Gal(b1-4)[Fuc(a1-3)]GlcNAc
Outline: as §1

[22] = target: Gal(a1-3)[Gal(a1-4)]Gal(b1-4)GlcNAc
Outline: as §1

Gal(b1-2)Gal = target: Gal(b1-2)Gal
Outline: as §1

[23] = target: Gal(b1-3)GlcNAc(b1-3)Gal(b1-4)Glc
Outline: as §1

[24] = target: Gal(b1-3)[Fuc(a1-4)]GlcNAc(b1-2)Man(a1-3)[Gal(b1-3)[Fuc(a1-4)]GlcNAc(b1-2)Man(a1-6)]Man(b1-4)GlcNAc(b1-4)[Fuc(a1-6)]GlcNAc
Outline: as §1

[25] = target: Gal(b1-3)[Neu5Ac(a2-6)]GalNAc
Outline: as §1

[26] = target: Gal(b1-4)GalNAc(b1-3)[Fuc(a1-2)]Gal(b1-4)GlcNAc
Outline: as §1

Gal3S(b1-3)GlcNAc = target: Gal3S(b1-3)GlcNAc
Outline: as §1

[27] = target: GlcNAc(a1-4)Gal(b1-3)GlcNAc
Outline: as §1

[28] = target: GlcNAc(a1-4)Gal(b1-4)GlcNAc(b1-3)Gal(b1-4)GlcNAc(b1-3)Gal(b1-4)GlcNAc
Outline: as §1

[29] = target: GlcNAc(b1-3)[GlcNAc(b1-6)]Gal(b1-4)GlcNAc
Outline: as §1

[30] = target: GlcNAc(b1-4)GlcNAc(b1-4)GlcNAc(b1-4)GlcNAc(b1-4)GlcNAc
Outline: as §1

[31] = target: Man(a1-2)Man(a1-2)Man(a1-3)Man
Outline: as §1

[32] = target: Man(a1-2)Man(a1-3)[Man(a1-2)Man(a1-6)]Man
Outline: as §1

[33] = target: Man(a1-2)Man(a1-3)[Man(a1-2)Man(a1-6)]Man(a1-6)[Man(a1-2)Man(a1-2)Man(a1-3)]Man
Outline: as §1

[34] = target: Man(a1-2)Man(a1-3)[Man(a1-2)Man(a1-6)]Man(a1-6)[Man(a1-2)Man(a1-2)Man(a1-3)]Man(b1-4)GlcNAc(b1-4)GlcNAc
Outline: as §1

[35] = target: Man(a1-3)[Man(a1-6)]Man(a1-6)[Man(a1-2)Man(a1-3)]Man(b1-4)GlcNAc(b1-4)GlcNAc
Outline: as §1

[36] = target: Man(a1-3)[Man(a1-6)]Man(a1-6)[Man(a1-3)]Man(b1-4)GlcNAc(b1-4)GlcNAc
Outline: as §1

[37] = target: Neu5Ac(a2-3)Gal(b1-4)GlcNAc
Outline: as §1

[38] = target: Neu5Ac(a2-3)Gal(b1-4)GlcNAc6S
Outline: as §1

[39] = target: Neu5Ac(a2-3)Gal(b1-4)[Fuc(a1-3)]GlcNAc
Outline: as §1

[40] = target: Neu5Ac(a2-3)Gal(b1-4)[Fuc(a1-3)]GlcNAc(b1-6)[Gal(b1-3)]GalNAc
Outline: as §1

[41] = target: Neu5Ac(a2-3)[GalNAc(b1-4)]Gal(b1-4)GlcNAc
Outline: as §1

[42] = target: Neu5Ac(a2-6)Gal(b1-4)GlcNAc(b1-2)Man(a1-3)[GlcNAc(b1-2)Man(b1-4)GlcNAc(b1-2)Man(a1-6)]Man(b1-4)GlcNAc(b1-4)GlcNAc
Outline: as §1

B1: Pp2-A2 (Arabidopsis thaliana), Q07098 (protein)
chain: MPSNGDLDRQIEQLMECKPLSEADVRTLCDQARAILVEEYNVQPVKCPVTVCGDIHGQFYDLIELFRIGGNAPDTNYLFMGDYVDRGYYSVETVSLLVALKVRYRDRLTILRGNHESRQITQVYGFYDECLRKYGNANVWKYFTDLFDYLPLTALIESQVFCLHGGLSPSLDTLDNIRSLDRIQEVPHEGPMCDLLWSDPDDRCGWGISPRGAGYTFGQDIAAQFNHNNGLSLISRAHQLVMEGFNWCQDKNVVTVFSAPNYCYRCGNMAAILEIGENMEQNFLQFDPAPRQVEPDTTRKTPDYFL
- glycan array binding signal (z-score) [1]: 2.08
- glycan array binding signal (z-score) [2]: -0.404
- glycan array binding signal (z-score) [3]: 0.21
- glycan array binding signal (z-score) [4]: -0.662
- glycan array binding signal (z-score) [5]: 0.633
- glycan array binding signal (z-score) [6]: -0.461
- glycan array binding signal (z-score) [7]: -0.298
- glycan array binding signal (z-score) [8]: -0.181
- glycan array binding signal (z-score) [9]: -0.032
- glycan array binding signal (z-score) [10]: 4.36
- glycan array binding signal (z-score) (Gal3S4S(b1-4)GlcNAc): 6.14
- glycan array binding signal (z-score) (Gal3S6S(b1-4)GlcNAc6S): 4.5
- glycan array binding signal (z-score) (Gal4S6S(b1-4)GlcNAc): 4.54
- glycan array binding signal (z-score) (Gal6S(b1-4)Glc6S): 4.11
- glycan array binding signal (z-score) (Gal6S(b1-4)GlcNAc): -0.117
- glycan array binding signal (z-score) (Gal6S(b1-4)GlcNAc6S): 2.28
- glycan array binding signal (z-score) (GalNAc(b1-3)GalNAc): -0.683
- glycan array binding signal (z-score) [11]: 5.17
- glycan array binding signal (z-score) [12]: -0.835
- glycan array binding signal (z-score) (GlcNAc(b1-3)Gal(b1-4)Glc): -0.721
- glycan array binding signal (z-score) [13]: -0.771
- glycan array binding signal (z-score) [14]: 0.061
- glycan array binding signal (z-score) [15]: 4.64
- glycan array binding signal (z-score) [16]: -0.213
- glycan array binding signal (z-score) [17]: -0.266
- glycan array binding signal (z-score) [18]: -0.465

B2: DC-SIGN (Canis lupus), XP_853402 (protein)
chain: AGLCRPCPWKWELFQESCYFFSQTQNTWKESISACQNLRAQLVIINSTEEQKFLKSWNTRNNQRTWIGLSDHHNEGSWKWVDNTPLQLSFWKEGEPNNHGDEDCVELYSDGWNDNRCSTENFWICKKPSSPCPGPGLNDIFEAQKIEWHE
- glycan array binding signal (z-score) [1]: 0.148
- glycan array binding signal (z-score) [19]: -0.137
- glycan array binding signal (z-score) (Fuc(a1-3)GlcNAc): 0.009
- glycan array binding signal (z-score) [20]: -0.157
- glycan array binding signal (z-score) [21]: 0.044
- glycan array binding signal (z-score) [22]: -0.15
- glycan array binding signal (z-score) (Gal(b1-2)Gal): -0.033
- glycan array binding signal (z-score) [23]: -0.172
- glycan array binding signal (z-score) [24]: 5.73
- glycan array binding signal (z-score) [25]: -0.216
- glycan array binding signal (z-score) [26]: -0.176
- glycan array binding signal (z-score) (Gal3S(b1-3)GlcNAc): -0.026
- glycan array binding signal (z-score) [27]: 0.018
- glycan array binding signal (z-score) [28]: -0.272
- glycan array binding signal (z-score) [11]: 1.73
- glycan array binding signal (z-score) [12]: -0.105
- glycan array binding signal (z-score) [29]: -0.336
- glycan array binding signal (z-score) [30]: -0.267
- glycan array binding signal (z-score) [31]: 7.92
- glycan array binding signal (z-score) [32]: 3.37
- glycan array binding signal (z-score) [33]: 7.69
- glycan array binding signal (z-score) [34]: 4.83
- glycan array binding signal (z-score) [35]: 11.8
- glycan array binding signal (z-score) [36]: 0.127
- glycan array binding signal (z-score) [37]: -0.217
- glycan array binding signal (z-score) [38]: -0.127
- glycan array binding signal (z-score) [39]: -0.257
- glycan array binding signal (z-score) [40]: -0.407
- glycan array binding signal (z-score) [41]: -0.085
- glycan array binding signal (z-score) [42]: -0.249
